ELG1 repair inh: blocks ELG1-dependent DNA repair in HEK293T cells | HEK293T ELG1-luciferase reporter, luminescence, 16 h; DNA damage induced by 5-fluorouridine | Potency, µM (top dose mostly 46.1 µM), for inactives: at the top dose activity change, negative = inhibition, usual class: inhibitors | 330,000 tested, 2.3% active | AID 504467; also: % is scaled to controls: 0 for no effect and ±100 for the full control effect; nearly all actives have a fitted effect of over 55% in size
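Reporter activity after DNA damage by 5-fluorouridine is monitored. Compound-treated cells incubate 16 hr at 37 °C, then ONE-Glo is added for 30 min before luminescence reading.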
NPC1 promoter act: NPC1 promoter activation; Huh7 NPC1 promoter luciferase reporter, 24 h; Potency, µM (series often up to 9.22 µM), inactives show top-dose activation, most hits filed as activators; 320,000 tested, 2.4% active; AID 485313; also: % of control where 0% means no effect; nearly all actives have a fitted effect of over 60% in size
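Stable NPC1-promoter luciferase Huh7 line; cpd (DMSO) 24 h, 37 °C, 5% CO2; Amplite luciferase reagent 10 min RT; luminescence readout. qHTS format.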
Rab9 promoter act: activators of Rab9 promoter. Huh7 Rab9 promoter-luciferase reporter, luminescence, 24 h. AID 485297. Potency, µM (top dose mostly 9.22 µM), without a hit: at the highest dose activation, negative = inhibition, usual class: activators. 320,000 tested, 2.8% active; also: % of control where 0% means no effect; nearly all actives have a fitted effect of over 60% in size
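Luminescence read-out: Huh7 cells stably expressing Rab9-luciferase, treated 24 h with compound at 37 °C, then lysed with luciferase reagent for 10 min at ambient before reading.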
FLuc modulator: counter-screen for miR-21 project: firefly luciferase inhibitors or activators; purified FLuc, Km substrates, luminescence inhibition; Potency, µM (top dose mostly 57.5 µM), inactives show at the highest dose activity change, negative = inhibition, hits mostly inhibitors; 360,000 tested, 6.9% active;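 also: plate controls were vehicle for no effect and reference inhibitor for full effect; nearly all actives have a fitted effect of over 55% in size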
Target sequence (P08659 whole entry, looked up): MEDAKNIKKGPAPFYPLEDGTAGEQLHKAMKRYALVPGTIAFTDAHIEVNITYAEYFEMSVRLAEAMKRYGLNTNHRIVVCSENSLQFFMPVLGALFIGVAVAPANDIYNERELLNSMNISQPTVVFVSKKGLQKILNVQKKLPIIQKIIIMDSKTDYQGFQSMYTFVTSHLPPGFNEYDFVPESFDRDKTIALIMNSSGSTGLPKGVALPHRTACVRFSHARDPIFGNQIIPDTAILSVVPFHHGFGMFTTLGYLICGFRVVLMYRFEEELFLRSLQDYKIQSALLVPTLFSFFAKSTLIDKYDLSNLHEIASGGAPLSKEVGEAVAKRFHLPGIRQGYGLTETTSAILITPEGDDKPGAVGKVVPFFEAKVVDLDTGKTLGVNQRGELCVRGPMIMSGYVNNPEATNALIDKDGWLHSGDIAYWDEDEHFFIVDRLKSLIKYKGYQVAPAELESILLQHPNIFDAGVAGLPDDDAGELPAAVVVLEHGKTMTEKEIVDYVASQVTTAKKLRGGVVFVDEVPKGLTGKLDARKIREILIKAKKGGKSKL
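Biochemical qHTS of compounds, final roughly 60 µM downward over six points, against 10 nM purified firefly luciferase using Km concentrations of substrates (10 uM D-luciferin, 10 uM ATP) in Tris acetate pH 7.5 buffer; luminescence output.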
ELG1 genotox: inducers of genotoxicity in HEK293T ELG1-luciferase cells; HEK293T ELG1-luciferase reporter, luminescence, 16 h; Potency, µM (series often up to 46 µM), inactives show top-dose activity change, positive = activation, actives largely listed as activators; 330,000 tested, 1.3% active; AID 504466; also: % of control where 0% means no effect; nearly all actives have a fitted effect of over 60% in size
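Screening used a luciferase reporter fused to human ELG1 in HEK293T cells. Luminescence was read on a CCD plate imager after 16 hr exposure and 30 min ONE-Glo incubation.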
SMN2 splice enh: enhancers of SMN2 splice variant expression. HEK293 SMN2-luciferase splicing reporter, luminescence, 30-36 h. Potency, µM (doses to about 46.1 µM), for the others: top-dose activity change, positive = activation, hits mostly activators. 210,000 tested, 2.8% active; also: % of control where 0% means no effect; nearly all actives have a fitted effect of over 55% in size
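qHTS luciferase splicing reporter: luminescence rises when SMN2 exon 7 is included in transfected HEK293 cells. Compound exposure lasted 30-36 h at 37C, with 4.5 mM final sodium butyrate as control, followed by a ONE-Glo read.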
Numbers without * were called inactive; u = inconclusive; x = no result given; [ ] = remark or other dose. Most compounds without a hit are left out; they make up all but 9.2% or so of the library. Calls follow the shape of the dose curve; as a rule, active = well fitted curve in the direction sought with a large enough effect; inconclusive = small, poorly fitted or top-dose-only effect, or another doubt; inactive = no such curve, though single readings can be large; an effect the other way counts as inactive or inconclusive. Potency is read from the fitted curve at half-maximal effect.

SMILES | ELG1 repair inh | NPC1 promoter act | Rab9 promoter act | FLuc modulator | ELG1 genotox | SMN2 splice enh
Cc1ccc(NC(=O)c2oc3ccc(S(=O)(=O)N4CCOCC4)cc3c2C)cc1C | u | -1% | -2% | -13% | 8% | 1%
Cc1nc2c(C)cccn2c(=O)c1NC(=O)c1cccc2ccccc12 | -11% | -1% | -2% | 0% | 1% | x
c1cncc(-c2nc(-c3ccc4c(c3)OCCO4)cs2)c1 | u | 0.89µM* | 0.56µM* | 1.7µM* | u | x
Cc1ccccc1-c1noc(-c2ccc(N3CCCC3)c([N+](=O)[O-])c2)n1 | x | x | x | 13µM* | x | x
Cc1c(NC(=S)N/N=C/c2cc([N+](=O)[O-])ccc2O)c(=O)n(-c2ccccc2)n1C | u | -3% | -3% | 27µM* | -12% | x
CCOC(=O)c1ccc(COc2ccc(C(C)C)cc2)o1 | u | 0.63µM* | 0.5µM* | 15µM* | u | x
CCc1ccc(Nc2nnc(SC(C)C(=O)NC3CC3)s2)cc1 (stereo not given) | u | x | x | x | -2% | x
CN(C)S(=O)(=O)c1ccc2c(c1)/C(=C/c1cc3c([nH]1)CCCC3)C(=O)N2 | 16% | u | u | -20% | u | 11µM*
S=C(NCCc1ccccc1)NCCc1ccccc1 | u | 4.5µM* | 4.5µM* | 15µM* | u | 13µM*
Cc1ccc(OCC(=O)Nc2ccc3nc(SCC(=O)N(C)c4ccccc4)sc3c2)cc1 | x | x | x | -10% | x | x
O=C(Nc1ccc(Cl)c(-c2nc3ccccc3[nH]2)c1)c1ccc2c(c1)OCO2 | 21µM* | 8% | 0% | 12µM* | -3% | 6%
Cc1ccc(S(=O)(=O)N(C)/N=C/c2ccc(N(C)C)cc2)cc1 | u | 1% | 0% | -9% | -2% | x
COCCCNC(=O)Cn1c(=O)n(-c2cccc(C)c2)c(=O)c2c1c1cc(C)ccc1n2C | x | x | x | -2% | x | x
COc1ccc(NC(=O)Cn2c(=O)n(Cc3nc(-c4ccccc4)no3)c(=O)c3cc4c(cc32)OCO4)c(OC)c1 | x | x | x | -2% | x | x
COc1ccc(NC(=O)CSCC(=O)Nc2cccc3ncccc23)cc1 | u | 4% | 8% | 1% | -17% | x
CCOc1ccc(NC(=O)CN(C)C(=O)CCCn2c(=O)oc3ccccc32)cc1OCC | 2% | -2% | 3% | 1% | -2% | x
Brc1ccccc1OCCCCn1cnc2ccccc21 | u | -4% | -1% | 11µM* | u | -46%
Cc1nc2cc(NC(=O)NCc3ccc4c(c3)OCO4)ccc2o1 | -2% | -3% | -2% | -2% | 1% | -2%
CCn1cc2nc(SCc3cc(C)ccc3C)n(Cc3ccc(Cl)cc3)c(=O)c2n1 | x | x | x | 7% | x | x
Cc1cccc(C)c1NC(=O)Cn1c(=O)n(Cc2ccc3c(c2)OCO3)c(=O)c2oc3ccccc3c21 | x | x | x | -1% | x | x
Cc1ccc(NC(=O)c2ccc(=O)n(CC(=O)Nc3cccc(C)c3)n2)cc1 | x | x | x | 0% | x | x
O=C(O/N=C/C1=C(Cl)c2ccccc2CC1)c1ccc(F)cc1 | -2% | -3% | -5% | 6.7µM* | -4% | 3%
COc1ccc(C(=O)Nc2nnc(SCc3cc(=O)n4cccc(C)c4n3)s2)cc1 | x | x | x | -1% | x | x
O=C(c1cc(-c2ccccn2)nc2ccc(Br)cc12)N1CCN(S(=O)(=O)c2ccccc2)CC1 | u | 0% | 0% | -6% | -6% | 5%
CCN1C(=O)c2ccc(C(=O)Nc3ccc4c(c3)OCO4)cc2C1=O | u | 30% | 16% | 2.7µM* | u | x
SMILES | ELG1 repair inh | NPC1 promoter act | Rab9 promoter act | FLuc modulator | ELG1 genotox | SMN2 splice enh
CCOc1c(C)cnc2c1c(=O)n(Cc1ccccc1F)c(=O)n2C | 8% | -1% | 1% | 2% | 0% | x
c1cc2c(cc1NC1CCCCCC1)OCO2 | u | -3% | 10% | u | 4% | x
O=C(NNc1nc2c(F)cccc2s1)C1COc2ccccc2O1 (stereo not given) | 0% | 7% | -4% | u | 4% | 18%
CCCCn1cnc2cc(NCc3ccccc3Cl)ccc21 | x | x | x | 24µM* | x | 18%
COc1ccc(S(=O)(=O)Nc2cccc(-c3ccc(N4CCC(C)CC4)nn3)c2)cc1OC | x | x | x | 0.43µM* | x | x
Cc1cc(N/N=C/c2ccco2)c2ccccc2n1 | 13% | 4% | -3% | -16% | 0% | 2%
CC(=O)c1cccc(NC(=O)c2ccc(OC3CSC3)cc2)c1 | u | 22% | 29% | u | -11% | -42%
CC(C)(C)c1ccc(-c2noc(CCC(=O)Nc3cccnc3)n2)cc1 | -4% | -39% | -37% | 1.7µM* | u | x
Cc1ccc(SC[C@H](CC(C)C)N2CCN(CCc3ccccc3)CCC2=O)cc1 | 27% | 18% | 12% | 17µM* | 5% | x
Cc1ccccc1NC(=O)NCCc1ccc(Cl)cc1 | -9% | -3% | 14% | 1% | 1% | 1%
CCC(C)NS(=O)(=O)c1ccc(OCC(=O)Nc2ccc3c(c2)OCCO3)cc1 (stereo not given) | 7% | -1% | 0% | 1% | -1% | -10%
O=C(COC(=O)Cc1ccsc1)Nc1ccc(Br)cc1 | 8% | -2% | -4% | u | 6% | x
CN(C)C(=S)Nc1nc2ccccc2s1 | u | u | u | 12µM* | u | x
CC(=O)c1ccc(NC(=O)COc2ccccc2C(=O)Nc2ccccc2)cc1 | u | 13% | 12% | u | -17% | x
COC(=O)C1CCN(C(=O)CCCOc2ccccc2)CC1 | u | u | 2.2µM* | 4.8µM* | 2.6µM* | x
COc1ccccc1/C=C/C(=O)N1CCOCC1 | 13% | 0% | 0% | 3% | 3% | -16%
COc1ccc(-c2csc(NC(=O)CC(NC(C)=O)c3ccccc3)n2)cc1OC (stereo not given) | -3% | -4% | 1% | u | 0% | x
COc1cc(NC(=O)Cn2c(C)cc(C)c(C#N)c2=O)cc(OC)c1 | x | x | x | 1% | x | x
Cc1nc(Nc2ccccc2)sc1C(=O)c1ccc(F)cc1 | u | u | u | 19µM* | 15% | x
Cc1ccc(CC(=O)O/N=C(\N)c2cccc([N+](=O)[O-])c2)cc1 | 15% | -3% | 2% | u | 0% | -14%
COc1cc2c(cc1OC)CN(c1nc(CN3CCOCC3)nc3sc4c(c13)CCC(C)C4)CC2 (stereo not given) | 7.3µM* | 1% | -1% | -1% | -12% | 14%

Screens (PubChem)
